Measured values as given in PubChem BioAssay AID2014 (Sanford-Burnham Center for Chemical Genomics, 2009).
The campaign covered roughly 290,000 compounds. About 3,000 (1%) were called active. No rule for the calls is given here. Many of the other results were omitted from the sample, so actives are more common in it than they were.

Target: Polyadenylate-binding protein 1 (Homo sapiens) (UniProt P11940)
Assay: blockers of PABP interaction with poly(A) – biochemical, fluorescence polarization, uHTS, primary screen (AID 2014);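 also: calls also rest on retests at 20 µM and on dose response follow-up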
Conditions: PABP-poly(A) RNA binding, stronger effect = higher value

Polyadenylate-binding protein 1 (Homo sapiens), sequence (P11940 whole entry, looked up): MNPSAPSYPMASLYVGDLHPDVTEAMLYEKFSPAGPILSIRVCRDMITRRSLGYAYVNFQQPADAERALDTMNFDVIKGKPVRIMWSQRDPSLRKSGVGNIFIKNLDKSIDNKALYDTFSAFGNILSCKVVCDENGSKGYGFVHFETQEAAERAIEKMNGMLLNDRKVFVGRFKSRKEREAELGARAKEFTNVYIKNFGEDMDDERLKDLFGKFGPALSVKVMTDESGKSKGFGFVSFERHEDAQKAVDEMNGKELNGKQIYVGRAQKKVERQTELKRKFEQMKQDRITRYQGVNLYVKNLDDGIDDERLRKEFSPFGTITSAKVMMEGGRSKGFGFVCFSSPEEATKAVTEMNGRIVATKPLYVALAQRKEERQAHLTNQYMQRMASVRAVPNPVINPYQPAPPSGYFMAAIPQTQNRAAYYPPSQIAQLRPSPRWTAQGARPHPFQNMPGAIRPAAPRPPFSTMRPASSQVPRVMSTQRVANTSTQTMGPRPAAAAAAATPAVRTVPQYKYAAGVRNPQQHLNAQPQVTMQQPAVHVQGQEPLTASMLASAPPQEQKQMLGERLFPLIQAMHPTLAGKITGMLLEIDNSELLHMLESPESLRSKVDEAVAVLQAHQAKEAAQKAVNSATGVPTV

Row | SMILES | inhibition (at 35 µM) | inhibition (confirmation repeats, at 20 µM) [%]
1 | C/C(=N\NC(=O)COc1ccc(C)cc1[N+](=O)[O-])c1ccc2c(c1)OCCO2 | 3.8% (inactive) | –
2 | CC1CN(C(=S)Nc2ccc(S(N)(=O)=O)cc2)CC(C)O1 (configuration not stated) | -12.5% (inactive) | –
3 | O=C(O)c1cc(S(=O)(=O)N(Cc2ccccc2)c2cccc(C(F)(F)F)c2)ccc1Cl | 7.3% (inactive) | –
4 | C/C(=N\NC(=O)CC(C)C)c1c(C(F)(F)F)[nH]n(-c2nc3ccccc3s2)c1=O | -1.1% (inactive) | –
5 | Cc1ccc(NC(=O)Cc2nnc(SCC(=O)Nc3nncs3)n2C)cc1 | -10.3% (inactive) | –
6 | NC(=O)c1sc2nc3c(c(-c4ccccc4)c2c1N)CCC3 | -3.5% (inactive) | –
7 | COc1ccc(OC)c(-n2c(-c3ccn[nH]3)n[nH]c2=S)c1 | -4.8% (inactive) | –
8 | CCC(CC)C(=O)N1CCN(c2cccc(C)c2C)CC1 | -1.2% (inactive) | –
9 | Cc1cc(/C=C2/C(=N)N3C(=NC2=O)SN=C3S(C)(=O)=O)c(C)n1-c1ccccc1 | -5.5% (inactive) | 11.8
10 | O=C(Nc1ccc(Br)cc1F)C1CC(=O)N(C2CCCCC2)C1 (configuration not stated) | -1% (inactive) | –
11 | Cc1cccc(NS(=O)(=O)c2cc(Cl)ccc2Cl)n1 | -4.9% (inactive) | –
12 | COCCCNc1nc2c(-c3cccc(C)c3)nnn2c2ccc(Cl)cc12 | 3.2% (inactive) | –
13 | NC(=O)c1c(Nc2nc3c(F)cccc3s2)sc2c1CCCC2 | -15.3% (active) | 73.7
14 | CC1CCCCN1C(=O)CCS(=O)(=O)Cc1ccccc1 (configuration not stated) | 9.6% (inactive) | –
15 | CCN(CC(=O)NCc1ccco1)S(=O)(=O)c1ccc(F)cc1 | -5.2% (inactive) | –
16 | Cc1ccc(C(=O)O)cc1-c1ccc(/C=C2\SC(=O)N(CC(=O)Nc3ccc4c(c3)OCO4)C2=O)o1 | 62.5% (active) | –
17 | CC(=O)c1ccccc1OCc1ccc(C(=O)c2ccccc2)cc1 | 0.6% (inactive) | –
18 | O=C(NCc1cccc(C(F)(F)F)c1)c1cccc(S(=O)(=O)N2CCN(Cc3ccccc3)CC2)c1 | -3.2% (inactive) | –
19 | N#CC1=C(N)N(c2ccc(F)cc2)C(=O)C1 | 97.6% (active) | –
20 | O=C(CSc1ccc(-c2ccco2)nn1)Nc1cccc(F)c1 | -7.4% (inactive) | –
21 | COc1ccc(/C=N/OCc2ccccc2C#N)c(OC)c1 | 12.1% (inactive) | –

Row | SMILES | inhibition (at 35 µM) | inhibition (confirmation repeats, at 20 µM) [%]
22 | CC1=C(C(=O)Nc2ccccc2)C(c2ccco2)C(C#N)=C(SCC(N)=O)N1 (configuration not stated) | 7.1% (inactive) | –
23 | CSc1ccc(/C=N/N2CCN(Cc3ccccc3Cl)CC2)cc1 | 3.3% (inactive) | –
24 | O=C(Nc1ncc2c(n1)CC(c1ccco1)CC2=O)c1ccc(Cl)cc1 (configuration not stated) | 65.9% (active) | –
25 | COc1ccc([N+](=O)[O-])cc1N(CC(=O)Nc1ccccc1C(=O)N1CCOCC1)S(C)(=O)=O | -5.6% (inactive) | –
26 | COCC(=O)N1CCc2ccc(NC(=O)c3ccccc3Cl)cc2C1 | 9.8% (inactive) | –
27 | O=C(Nc1cccc([N+](=O)[O-])c1)N1CCc2ccccc2C1 | -6.2% (inactive) | –
28 | COc1ccc(CNC(=O)C(=O)NCC2OCCN2C(=O)c2ccc(OC)cc2)cc1 (configuration not stated) | -1% (inactive) | –
29 | CC(C)c1ccc(S(=O)(=O)N2CCC3(CC2)OCCO3)cc1 | -6.1% (inactive) | –
30 | COc1ccc(Cc2nnc(SCC(=O)Nc3ccc(C)c(C)c3)o2)cc1OC | -6.8% (inactive) | –
31 | CCCC1=Nc2cc(C(=O)NCCN3CCCC3)ccc2Sc2ccccc21 | -16.5% (inactive) | –
32 | O=C(N/N=C/c1ccc(OCc2ccccc2)cc1)c1ccc(O)cc1 | -15.7% (inactive) | –
33 | CC1CCCCC1NC(=O)CCS(=O)(=O)c1ccc2c(c1)NC(=O)CO2 (configuration not stated) | 3.9% (inactive) | –
34 | O=C(OCc1cc(Cl)ccc1OC(F)F)c1cccnc1 | 16.1% (active) | 81.2
35 | O=c1ccc2cc(S(=O)(=O)Nc3ccccc3F)ccc2o1 | -1.5% (inactive) | –
36 | COc1ccc(C(=O)NC2=NCCS2)c(OC)c1 | -7.6% (inactive) | –
37 | COCC(C)n1c(C)cc(C(=O)COc2ccc(C)nc2[N+](=O)[O-])c1C (configuration not stated) | -2.1% (active) | 57.1
38 | CCOC(=O)CNC(=O)CSc1nc2cccnc2n1CC | 23.1% (inactive) | –
39 | CC(=O)c1cnc(SCCN2C(=O)c3ccccc3C2=O)nc1C | -5.5% (inactive) | –
40 | Oc1ccc(C2Nc3cccc4cccc(c34)N2)cc1 | 69.2% (active) | –
41 | COC(=O)c1sccc1NC(=O)COc1ccc(Cl)cc1 | 81% (active) | 58.4
42 | Cc1ccc(CCCOC(=O)C[N+]2(C)CCCCC2)cc1 | 50.6% (active) | –

Row | SMILES | inhibition (at 35 µM) | inhibition (confirmation repeats, at 20 µM) [%]
43 | COc1ccc(-c2csc(Cc3nc(O)cs3)n2)cc1 | 70.4% (active) | 52.3
44 | O=C(c1ccc(Br)o1)N(c1ccccn1)C1CCCCC1 | -4.7% (active) | 75.2
45 | O=C(NC(Cc1ccc(O)cc1)C(=O)O)/C(=C/c1ccccc1)NC(=O)c1ccccc1 (configuration not stated) | 2.8% (inactive) | –
46 | CN(C)CCN(C(=O)C1CCCCC1)c1nc2cc3c(cc2s1)OCO3 | 11% (inactive) | –
47 | COc1ccc(-c2csc(NC3OC(=O)c4ccccc43)n2)cc1 (configuration not stated) | -0.5% (inactive) | –
48 | CS(=O)(=O)C1=NN2C(=N)/C(=C\c3ccc(OCCOc4ccccc4)cc3)C(=O)N=C2S1 | 16.8% (inactive) | –
49 | Cc1cccc(NC(=O)c2sc3nc4c(c(-c5ccco5)c3c2N)CCC4)c1 | 63% (active) | 87.7
50 | COCc1ccc(CN2CCC(Oc3ccc(C(=O)NCc4ccccn4)cc3)CC2)o1 | -1.3% (inactive) | –
51 | COc1ccc(NC(=O)c2cc([N+](=O)[O-])ccc2NC(=O)CNC2CCCCC2C)c(OC)c1 (configuration not stated) | 9.1% (inactive) | –
52 | COc1ccccc1NC(=O)C1CCN(C(=O)c2ccc(C(C)(C)C)cc2)CC1 | 10.3% (inactive) | –
53 | Cc1ccc(OCC(=O)c2cc(C)n(Cc3ccco3)c2C)c([N+](=O)[O-])n1 | 40.8% (inactive) | 34.4
54 | O=[N+]([O-])c1ccccc1/C=C/CN1CCC(O)CC1 | 4.7% (inactive) | –
55 | CC1CCN(S(=O)(=O)c2ccc3[nH]c(=O)ccc3c2)CC1 | -3.1% (inactive) | –
56 | O=C(CCS(=O)(=O)Cc1ccccc1)Nc1ccc2c(c1)OCCO2 | 72% (active) | 88.6
57 | CCOC(=O)N1CCN(C(=O)COc2ccc(Br)cc2)CC1 | -4.7% (inactive) | –
58 | CNC(=O)CN1C(=O)NC(c2ccccc2)(c2ccccc2)C1=O | -6.2% (inactive) | –
59 | Cc1ccc(CNC(=O)CCN2C(=O)[C@@H]3Cc4ccccc4CN3C2=O)cc1 | 10.4% (inactive) | –
60 | CCOc1ccc(-n2c(O)c(/C=N/Nc3nc(C)cc(C)n3)c3ccccc3c2=O)cc1 | 9% (inactive) | –
61 | CC1(C(=O)N/N=C/c2cc3c(cc2Br)OCO3)CC1(Br)Br (configuration not stated) | -5.1% (inactive) | –
62 | Fc1cc(F)c2nc(N3CCOCC3)sc2c1 | 6.9% (inactive) | –
